The list is not random: actives were taken first. Their share in the collection is about 18%.
Six1-Eya2 blk: inhibitors of human Six1/Eya2 interaction | activity change, % (test concentration not listed) | AID 651725 | 0.56% of 360,000 active | AlphaScreen GST-Six1/His-Eya2 binding, biochemical; active compounds read low; in the data active = activity change below about -65%; inconclusive = mostly about -30% to -63%
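Six1/Eya2 binding was read as AlphaScreen signal after compounds were pinned into GST-Six1 plus His-tagged Eya2 (5X stock 250/500 nM) in pH 8.0 Tris/NaCl/TCEP buffer, beads added, then incubated 1 h, 37 C, dark.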
TDP1 inh: blocks human tyrosyl-DNA phosphodiesterase 1; recombinant TDP1, AlphaScreen DNA substrate cleavage; Potency, µM (highest dose often 130 µM), for inactives: top-dose activity change, negative = inhibition, actives largely listed as inhibitors; 0.28% of 350,000 active; also: potency is read from the fitted curve at half-maximal effect; nearly all actives have a fitted effect of over 40% in size
Target sequence (Q9NUW8 whole entry, looked up): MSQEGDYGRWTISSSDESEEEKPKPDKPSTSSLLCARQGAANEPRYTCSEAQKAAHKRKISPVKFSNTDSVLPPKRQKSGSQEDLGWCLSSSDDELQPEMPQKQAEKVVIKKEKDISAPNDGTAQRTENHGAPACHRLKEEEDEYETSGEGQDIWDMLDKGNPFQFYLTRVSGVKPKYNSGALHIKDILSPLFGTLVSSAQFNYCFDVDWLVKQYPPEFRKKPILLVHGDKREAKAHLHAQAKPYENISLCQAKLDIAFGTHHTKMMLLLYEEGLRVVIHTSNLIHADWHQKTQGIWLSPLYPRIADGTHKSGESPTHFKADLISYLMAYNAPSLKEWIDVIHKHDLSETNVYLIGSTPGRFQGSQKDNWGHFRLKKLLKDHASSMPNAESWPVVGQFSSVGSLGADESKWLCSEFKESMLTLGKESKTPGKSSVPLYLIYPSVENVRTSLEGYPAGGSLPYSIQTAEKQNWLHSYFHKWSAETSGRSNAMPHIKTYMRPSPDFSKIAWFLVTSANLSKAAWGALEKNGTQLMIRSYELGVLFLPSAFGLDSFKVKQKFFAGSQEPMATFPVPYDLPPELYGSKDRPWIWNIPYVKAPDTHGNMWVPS
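E. coli-derived human Tdp1, 1 nM final. Cpd preinc 15 min RT; substrate 15 nM final, 5 min RT; AS bead mix 10 ug/ml final, 10 min RT. Signal loss = tyrosine-FITC cleavage. No-enzyme wells = max signal.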
IL-1B inflam inh: inhibitors of inflammasome signaling (IL-1 beta secretion); THP-1 LPS/ATP IL-1B secretion, AlphaLISA, 16 h; active compounds read low; 4.7% of 360,000 active; AID 743279; activity change, % at 57.5 µM; in the data active = activity change below about -50%; inconclusive = mostly about -30% to -49%
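Secreted IL-1B measured by AlphaLISA bead assay after 16 h compound exposure of THP-1 cells; compounds (final up to 57.5 uM) added 1 h before LPS (250 ng/mL) and ATP (1.25 mM) stimulation; lower signal means less secretion.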
TDP1 cell noCPT: qHTS for Inhibitors of human tyrosyl-DNA phosphodiesterase 1 (TDP1): qHTS in cells in absence of CPT; DT40 Tdp1-/- hTDP1 cells, no CPT, ATP luminescence, 48 h; Potency, µM (titrated, usually from 46.2 µM), for inactives: at the highest dose activity change, negative = growth inhibition, actives largely listed as inhibitors; 15% of 420,000 active; AID 686978, 2013; also: potency is read from the fitted curve at half-maximal effect; nearly all actives have a fitted effect of over 55% in size
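Chicken DT40 Tdp1-/- cells complemented with human TDP1, screened without camptothecin (DMSO vehicle only), 400 cells/well. Compounds pin-transferred, cells incubated at 37 °C for at least 48 hr. Growth read as ATP-dependent luminescence (CellTiter-Glo, 30 min at RT).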
DT40 TDP1 CPT: DT40-hTDP1 cell growth loss with CPT; Potency, µM (highest dose often 46.2 µM), for the others: top-dose activity change, negative = growth inhibition, hits mostly inhibitors; 12% of 420,000 active; chicken DT40 Tdp1-/-;hTDP1 cells + 20 nM CPT, ATP luminescence, 48 h; AID 686979; also: potency is read from the fitted curve at half-maximal effect; nearly all actives have a fitted effect of over 55% in size
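Chicken DT40 Tdp1-/- cells stably complemented with human TDP1 were seeded at 400 cells/well in medium containing 20 nM camptothecin, exposed to pin-transferred compounds, and grown at 37 °C for at least 48 hr. Viability was read as ATP luminescence.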
CtBP-E1A inh: blocks the CtBP interaction with E1A. AlphaScreen GST-E1A/His-CtBP binding, 1536-well; active compounds read low. activity change, % (test concentration not listed). 0.49% of 340,000 active; in the data active = activity change below about -65%; inconclusive = mostly about -30% to -63%
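Steps: dispense buffer (Tris pH 8.0, NaCl 300 mM, TCEP 1 mM, BSA, Tween 20); add 5X protein mix (GST-E1A, His-CtBP, 125 nM each); pin 23 nL compound; 2 h at 37 °C, dark; add 5X beads (50 ug/mL); 1 h; read.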
An asterisk follows results filed as active. Unless noted, calls follow the shape of the dose curve; as a rule, active = well fitted curve in the direction sought with a large enough effect; inconclusive = small, poorly fitted or top-dose-only effect, or another doubt; inactive = no such curve, though single readings can be large; an effect the other way counts as inactive or inconclusive. % is scaled to controls: 0 for no effect and ±100 for the full control effect.

`Cc1cc(C)c(-c2cc(C(F)(F)F)no2)c(=O)[nH]1` gave Six1-Eya2 blk 4, TDP1 inh 5%, IL-1B inflam inh 0, TDP1 cell noCPT 3%, DT40 TDP1 CPT -1% and CtBP-E1A inh 10.
`CC[N+]1(CC)CC2CCC(C)(C1)C2(C)C` (stereo not given) gave Six1-Eya2 blk 3, TDP1 inh 2%, IL-1B inflam inh 3, TDP1 cell noCPT 15%, DT40 TDP1 CPT 0% and CtBP-E1A inh -21.
For Cc1nn(Cc2ccc(Cl)cc2)c(C)c1NC(=O)CCCn1nc(C)c([N+](=O)[O-])c1C the results were Six1-Eya2 blk -1, TDP1 inh -9%, IL-1B inflam inh -12, TDP1 cell noCPT inconclusive, DT40 TDP1 CPT -18% and CtBP-E1A inh -14.
Screening CCCCOC(=O)CSC1=C(C#N)C(c2ccccc2OC)C(C#N)C(=O)N1 (stereo not given) returned Six1-Eya2 blk -1, TDP1 inh 10%, IL-1B inflam inh inconclusive, TDP1 cell noCPT -30%, DT40 TDP1 CPT inconclusive and CtBP-E1A inh -1.
Cc1nn(CC(=O)NCCCN2CCC(N3CCCCC3)CC2)c(=O)c2cc(-c3ccccc3)nn12 was read as Six1-Eya2 blk 0, TDP1 inh 1%, IL-1B inflam inh -20, TDP1 cell noCPT 4.1µM*, DT40 TDP1 CPT 7.3µM* and CtBP-E1A inh -13.
For COc1ccc(CC(N)c2csc(Nc3ccccn3)n2)cc1 (stereo not given) the results were Six1-Eya2 blk -88*, IL-1B inflam inh -50*, TDP1 cell noCPT 26µM*, DT40 TDP1 CPT 23µM* and CtBP-E1A inh -92*.
`Cc1ccc(Cn2c(C3CCCN3c3nc(-c4cc(Cl)c(N)c(Cl)c4)cs3)nc3cc(Cl)c(Cl)cc32)cc1` (stereo not given) gave Six1-Eya2 blk -9, IL-1B inflam inh 20, TDP1 cell noCPT inconclusive, DT40 TDP1 CPT -16% and CtBP-E1A inh -1.
For Cc1cccc(/C=N/NC(=O)c2cccc(NC(=O)c3ccccc3)c2)n1 the results were Six1-Eya2 blk inconclusive, IL-1B inflam inh 32, TDP1 cell noCPT -13%, DT40 TDP1 CPT -1% and CtBP-E1A inh inconclusive.
`CC(=O)Nc1ccc(-c2csc(NNC(=O)c3ccc(C)cc3)n2)cc1` gave Six1-Eya2 blk -5, TDP1 inh 8%, IL-1B inflam inh -12, TDP1 cell noCPT 10µM* and DT40 TDP1 CPT 13µM*.
`CCN(CC)c1ccc2cc(C=O)c(=O)oc2c1` gave Six1-Eya2 blk 1, TDP1 inh 0%, IL-1B inflam inh -19, TDP1 cell noCPT 18µM*, DT40 TDP1 CPT 29µM* and CtBP-E1A inh 3.
For CCNC(=O)COc1ccc(F)cc1C(=O)c1cnn(-c2ccccc2)c1 the results were Six1-Eya2 blk 16, TDP1 inh 6%, IL-1B inflam inh inconclusive, TDP1 cell noCPT inconclusive, DT40 TDP1 CPT inconclusive and CtBP-E1A inh 0.
For CC(C)Cn1c(C(C)C)nc([N+](=O)[O-])c1Sc1ccc(Cl)cn1 the results were Six1-Eya2 blk -2, TDP1 inh 5%, IL-1B inflam inh -9, TDP1 cell noCPT inconclusive, DT40 TDP1 CPT inconclusive and CtBP-E1A inh 2.
O=C(c1ccccc1C(=O)N1CCN(c2ccccc2)CC1)N1CCN(c2ccccc2)CC1 was read as Six1-Eya2 blk -12, TDP1 inh 4%, IL-1B inflam inh -5, TDP1 cell noCPT inconclusive, DT40 TDP1 CPT inconclusive and CtBP-E1A inh -5.
Screening COc1ccc2cc(C#N)c(SCC(=O)OCc3ccccc3)nc2c1 returned TDP1 inh -7%, TDP1 cell noCPT -19% and DT40 TDP1 CPT -5%.
Screening CC1CN(S(=O)(=O)c2ccc(C(=O)Nc3nnc(-c4ccco4)o3)cc2)CC(C)O1 (stereo not given) returned Six1-Eya2 blk -10, TDP1 inh 8%, IL-1B inflam inh 7, TDP1 cell noCPT inconclusive, DT40 TDP1 CPT 23µM* and CtBP-E1A inh 1.
`COc1cccc(-c2nc3nc(C)cc(C)n3c2Nc2c(C)cccc2C)c1` gave Six1-Eya2 blk -4, IL-1B inflam inh -4, TDP1 cell noCPT inconclusive, DT40 TDP1 CPT inconclusive and CtBP-E1A inh 0.
`Cc1[nH]n(-c2ccccc2)c(=O)c1N=Nc1nccs1` gave Six1-Eya2 blk -17, TDP1 inh 8%, IL-1B inflam inh 53, TDP1 cell noCPT 23µM*, DT40 TDP1 CPT 18µM* and CtBP-E1A inh -22.
C#CCSc1nc2sc3c(c2c(=O)n1-c1cccc(OC)c1)CCN(C(C)=O)C3 was read as TDP1 inh 4%, TDP1 cell noCPT inconclusive and DT40 TDP1 CPT inconclusive.
`COc1ccc(-c2csc3nc(-c4cccnc4)nc(Cl)c23)cc1OC` gave Six1-Eya2 blk -4, TDP1 inh 3%, IL-1B inflam inh -87*, TDP1 cell noCPT inconclusive, DT40 TDP1 CPT inconclusive and CtBP-E1A inh -6.
COc1ccc2c(c1)C1=NN(/C(C)=C\C(C)=O)C(c3ccccc3)C1CC2 (stereo not given) was read as Six1-Eya2 blk -4, TDP1 inh -5%, IL-1B inflam inh 23, TDP1 cell noCPT inconclusive, DT40 TDP1 CPT 18µM* and CtBP-E1A inh 9.
Cc1noc(C)c1C(=O)OCC(=O)NCCc1ccc(S(N)(=O)=O)cc1 was read as Six1-Eya2 blk -4, TDP1 inh 0%, IL-1B inflam inh 17, TDP1 cell noCPT -19%, DT40 TDP1 CPT 7% and CtBP-E1A inh 2.
c1ccc(CN2CCC(N3CCN(Cc4ccc5c(c4)OCO5)CC3)CC2)cc1 was read as Six1-Eya2 blk 2, IL-1B inflam inh -27, TDP1 cell noCPT 18µM*, DT40 TDP1 CPT inconclusive and CtBP-E1A inh 7.
CC(C)c1ccc(NC(=O)C(NS(=O)(=O)c2ccc3c(c2)CCC(=O)N3)c2ccccc2)cc1 (stereo not given) was read as TDP1 inh 9%, TDP1 cell noCPT inconclusive and DT40 TDP1 CPT 21µM*.
`CC1(C)CC(NC(=O)c2cccc(F)c2)CC(C)(C)N1` gave Six1-Eya2 blk 1, IL-1B inflam inh 10, TDP1 cell noCPT 26%, DT40 TDP1 CPT 25% and CtBP-E1A inh 7.
`COc1ccc(N2CCN(C(=O)c3cc(-c4ccc(F)cc4)[nH]c3C)CC2)cc1` gave Six1-Eya2 blk -21, IL-1B inflam inh -14, TDP1 cell noCPT -20%, DT40 TDP1 CPT -21% and CtBP-E1A inh 0.
COc1ccc(Cn2c(=O)n(-c3ccc(C)cc3)c(=O)c3c2c2cc(C)ccc2n3C)cc1 was read as TDP1 inh 6%, TDP1 cell noCPT -14% and DT40 TDP1 CPT -18%.

Screening data from PubChem BioAssay.
